Rows were chosen to be rich in hits. Some 4.2% of all compounds tested hit in one or more screens of this group.
tim23-1 inh: tim23-1 yeast growth inhibition; S. cerevisiae tim23-1 growth, BacTiter-Glo luminescence, 24 h; inhibition, % at 20 µM; 330,000 tested, 1.3% active;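 active = growth inhibition of the mutant yeast at or above 50%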;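 also: temperature-sensitive mutant grown at 25 °C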
TIM10 inh: inhibits growth of TIM10 yeast strain | 330,000 tested, 1.4% active | S. cerevisiae TIM10 strain growth, BacTiter-Glo luminescence, 24 h | inhibition, % at 10 µM | AID 463195;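 active = inhibition of 40% or more at the single tested concentration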;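 also: wild-type TIM10 isogenic control strain grown at permissive 25 °C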
NALP3 yeast inh: blocks the NALP3 inflammasome reconstituted in yeast. inhibition, % at 10 µM. 330,000 tested, 0.39% active. Yeast reconstituted NLRP3/ASC/caspase-1, beta-gal luminescence, 24 h;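 active = inhibition of 50% or more; inactive = inhibition below 50%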
NALP1 inh: inhibitors of NALP1 inflammasome in yeast; S. cerevisiae NALP1/ASC/caspase-1 growth, X-gal OD620, 72 h; inhibition, % at 10 µM; 280,000 tested, 0.61% active; in the data active = inhibition mostly above about 24%, no sharp cut-off; inactive = mostly below about 32%
PfHsp90 set2: growth inhibition of yeast expressing Plasmodium Hsp90; S. cerevisiae expressing PfHsp90, BacTiter-Glo ATP, 48 h; yeast lacking PDR1 and PDR3 efflux regulators; inhibition, % at 9.4 µM; 310,000 tested, 0.32% active;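 active = every replicate shows inhibition above about 80%, whatever the replicate mean, limit read from the data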
tim10-1 inh: inhibits growth of tim10-1 mutant yeast; S. cerevisiae tim10-1 ts strain growth, BacTiter-Glo, 24 h; inhibition, % at 20 µM; 330,000 tested, 2.2% active; AID 463190;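 active = inhibition of at least 40%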;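 also: mutant grown at 25 °C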
tim10 confirm: TIM10 yeast growth inhibition, confirmed | 4,600 tested, 63% active | S. cerevisiae tim10 strain growth, BacTiter-Glo luminescence, 24 h | shares compounds with TIM10 inh | inhibition, % at 10 µM;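 active = inhibition of yeast growth at or above a set limit in either of two replicates at 10 µM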; also: this counterscreen used the strain with wild-type TIM10
Of the large screens only hits and unclear results are named; the others gave an inactive call (follow-up assays come after a bar, where shown).

CNc1nc(Nc2ccccc2)nc(OCC(F)(F)F)n1	none
Cc1cc(Nc2ccc(Br)cc2)nc(-c2ccccc2O)n1	TIM10 inh 43.0 | tim10 confirm 49.0
Clc1cccc(-c2ccc(CNCCCN3CCOCC3)o2)c1	none
CN(C(=O)c1cnc(N2CCN(c3ncccn3)CC2)c2ccccc12)c1ccc(Cl)cc1	TIM10 inh 52 | tim10 confirm 28
O=C(O)c1ccc2c(=O)[nH]c(CN3CCOCC3)nc2c1	none
CCN=c1scc(-c2ccccc2)n1/N=C/c1ccccn1	TIM10 inh 45.3 | tim10 confirm inactive
Fc1ccc2cc(-c3ccccc3)ncc2c1	none (no result: NALP1 inh)
O=C(Nc1ccc(N2CCOCC2)cc1)c1cc(-n2cnnc2)ccc1Cl	TIM10 inh 96.5 | tim10 confirm inactive
Cc1cc(C(=O)CN2C(=O)C3CC=CCC3C2=O)c(C)n1-c1ccccc1 (stereo not given)	TIM10 inh 43.0 | tim10 confirm inactive
O=C(Cc1ccccc1F)Nc1nc(-c2cccs2)cs1	TIM10 inh 47 | tim10 confirm inactive
Cc1ccc2cc3c(=O)n(C)cc(C=O)c3nc2c1	none (no result: tim23-1 inh, TIM10 inh, NALP3 yeast inh, NALP1 inh, tim10-1 inh)
Cc1ccc(/C=N/n2cc(-c3ccccc3)[nH]c2=S)s1	TIM10 inh 41, NALP1 inh 25 | tim10 confirm 42
CC(=O)c1ccc(NC(=S)Nc2ccc(Br)c(Cl)c2)cc1	TIM10 inh 42 | tim10 confirm inactive
O=C(CSc1ccc2nnc(-c3cccnc3)n2n1)Nc1ccccc1C(F)(F)F	none
CC(C)c1csc(CN2CCCC(CNC(=O)c3cccc4ccccc34)C2)n1 (stereo not given)	none
Cc1ccc(C(=O)NC(=S)Nc2ccccc2N2CCCC2)cc1[N+](=O)[O-]	TIM10 inh 42.7 | tim10 confirm inactive
COc1ccc(CN(CC(O)COCc2ccccc2)S(=O)(=O)c2ccccc2Br)cc1 (stereo not given)	none (no result: NALP3 yeast inh, NALP1 inh)
c1ccc(-c2csc(Nc3ccc4c(c3)OCCO4)n2)cc1	TIM10 inh 41.4 | tim10 confirm inactive
Clc1ccc(Cn2ccc(-c3ccc4c(c3)OCO4)n2)cc1Cl	TIM10 inh 40 (no result: PfHsp90 set2) | tim10 confirm 40
COc1ccc(CN(CCC(C)C)S(=O)(=O)c2ccccc2Br)cc1	none (no result: NALP3 yeast inh, NALP1 inh)
N/C(=N\NC(=O)c1ccccc1)c1cc2ccccc2oc1=O	TIM10 inh 47.8 | tim10 confirm inactive
CCOc1ccc(NC(=S)N/N=C(\C)Cc2ccc(OC)cc2)cc1	none
CC(C)CC(=O)NC(=S)Nc1ccc(NC(=O)c2cccs2)cc1	TIM10 inh 51 | tim10 confirm inactive
COCCCNC(=O)c1ccccc1Oc1ccccc1	none
CC1CCCN(c2ncnc3c2cnn3-c2ccc(Cl)cc2)C1 (stereo not given)	none
O=[N+]([O-])c1ccc2c(OCc3nnc(-c4ccccc4Br)o3)ncnc2c1	TIM10 inh 44.6 | tim10 confirm 30.6
O=C(Nc1ccccc1)Nc1ccc(Br)c(Cl)c1	none
COc1ccc(NC(=O)COC(=O)c2ccc([N+](=O)[O-])o2)cc1Cl	none
COc1ccc(-c2nc3ccccc3c(=O)n2CCOc2c(C)cccc2C)cc1	none
COCCn1c(N)c(N(Cc2ccccc2)C(=O)c2cc(=O)[nH]c3ccccc23)c(=O)[nH]c1=O	TIM10 inh 41 (no result: NALP1 inh) | tim10 confirm inactive
O=C(NCc1ccccc1)C(c1ccco1)N(C(=O)c1csnn1)c1ccccc1 (stereo not given)	none
CCOC(=O)CSc1nnc(-c2ccoc2C)n1-c1ccc(OCC)cc1	TIM10 inh 45 | tim10 confirm inactive
O=C(Nc1ccc(S(=O)(=O)N2CCCCC2)cc1)C1CC(=O)N(c2ccc(Cl)cc2)C1 (stereo not given)	none
O=C(NCC1CCCO1)c1cc2ccccc2oc1=O (stereo not given)	TIM10 inh 95.2 | tim10 confirm inactive
COc1cc(C(=O)/C=C/c2cccnc2)ccc1O	none
CN(C)c1ccc(C(=O)/C=C/c2ccc(Br)cc2)cc1	none
CC(C)c1ccc(C2(C)NC(=O)N(CC(=O)N3CCN(C(=O)c4cccs4)CC3)C2=O)cc1 (stereo not given)	none (no result: NALP1 inh)
Cn1c(N2CCN(S(=O)(=O)c3ccc(F)cc3)CC2)nc2ccccc21	none
O=C(COc1ccc(F)cc1Cl)Nc1ccc(S(=O)(=O)Nc2nccs2)cc1	none (no result: NALP1 inh, PfHsp90 set2)
CCCc1nc2oc3c(NCC(C)O)ncnc3c2c2c1CCCC2 (stereo not given)	TIM10 inh 41 (no result: PfHsp90 set2) | tim10 confirm 45
CC1CCC2(CC1)NC(=O)N(CC(=O)NCCc1ccc(F)cc1)C2=O (stereo not given)	TIM10 inh 68.3 (no result: NALP1 inh) | tim10 confirm inactive
COc1ccc2c(c1O)C(=O)c1ccccc1C2=O	none (no result: PfHsp90 set2)
CCn1c(=O)c([N+](=O)[O-])c(Cl)c2ccccc21	TIM10 inh 78 (no result: PfHsp90 set2) | tim10 confirm 79
N/C(Cc1cccc2ccccc12)=N\OC(=O)Cc1cccs1	TIM10 inh 49 | tim10 confirm 38
CC(C)OC(=O)/C(C#N)=C\c1cccnc1	none
CCN1CCN(c2ncnc3c2oc2nc(C(C)C)c4c(c23)CCC4)CC1	none (no result: tim23-1 inh, TIM10 inh, NALP3 yeast inh, PfHsp90 set2, tim10-1 inh)
O=C(c1cc(-c2ccccn2)nc2c(Cl)cccc12)N1CCN(S(=O)(=O)c2ccccc2)CC1	none
COc1ccccc1N1CCN(C(=O)c2ccc3nc(-c4ccco4)c(-c4ccco4)nc3c2)CC1	TIM10 inh 41 (no result: PfHsp90 set2) | tim10 confirm inactive
C=CCNc1nc2ccccc2nc1NS(=O)(=O)c1ccc(F)cc1	none
Cc1ccc(S(=O)(=O)N2[C@@H](c3ccc(Br)cc3)C(C(=O)O)=CC[C@H]2c2cccs2)cc1	TIM10 inh 96 (no result: NALP1 inh) | tim10 confirm inactive
CCCn1c(N)c(C(=O)CSc2nc(C)nc3sc(C)c(C)c23)c(=O)[nH]c1=O	none (no result: NALP1 inh)
c1ccc2c(c1)NC1(CCCCCC1)n1c-2nc2ccccc21	TIM10 inh 42 | tim10 confirm inactive
COc1ccc(C(=O)/C=C/C(=O)N(Cc2ccc(F)cc2)C(C(=O)NC2CCCCC2)c2ccncc2)c(O)c1 (stereo not given)	TIM10 inh 44 | tim10 confirm inactive
CCOC(=O)CSc1nnc(-c2ccoc2C)n1-c1ccc(C)cc1	none
Cc1ccc(C(=O)NNC(=S)NC(=O)c2ccccc2)cc1	none (no result: NALP1 inh)
O=C(CSc1nc(O)cc(=O)[nH]1)N1c2ccccc2Sc2ccccc21	none
CCc1cc2c(=O)c(-c3nc(C)cs3)coc2cc1O	none (no result: NALP1 inh)
O=C(Nc1cc(Oc2ccc(Cl)cc2)cc([N+](=O)[O-])c1)c1ccco1	TIM10 inh 64.8 | tim10 confirm inactive
